Bioassay records from PubChem.
NPC1 promoter act = qHTS Assay for NPC1 Promoter Activators. Huh7 NPC1 promoter luciferase reporter, 24 h. Potency, µM (series often up to 9.22 µM), usual class: activators. 320,000 tested, 2.4% active. AID 485313, 2010; also: nearly all actives have a fitted effect of over 60% in size
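In 1536-well qHTS, Huh7 cells harboring an NPC1 promoter–luciferase construct received compound for 24 h; activation was quantified by luminescence following luciferase reagent addition.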
Rab9 prom act = qHTS Assay for Rab9 Promoter Activators | AID 485297, 2010 | Potency, µM (highest dose often 9.22 µM), usual class: activators | Huh7 Rab9 promoter-luciferase reporter, luminescence, 24 h | 320,000 tested, 2.8% active; also: nearly all actives have a fitted effect of over 60% in size
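Quantitative HTS format; Huh7 Rab9-luciferase reporter cells (1500/well) receive compound 2 h post-plating, incubate 24 h at 37 °C, then get luciferase reagent for 10 min before luminescence reading.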
SMN2 splice up = qHTS Assay for Enhancers of SMN2 Splice Variant Expression; 210,000 tested, 2.8% active; HEK293 SMN2-luciferase splicing reporter, luminescence, 30-36 h; Potency, µM (highest dose often 46.1 µM), usual class: activators; also: nearly all actives have a fitted effect of over 55% in size
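HEK293 cells carry an SMN2 minigene-luciferase reporter in which exon 7 inclusion puts luciferase in frame. Cells were seeded at 2000 cells/well, attached for 10-12 hours, then exposed to compounds for 30-36 hours at 37C before ONE-Glo luminescence.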
uPA surface inh = qHTS for Inhibitors of Cell Surface uPA Generation | cell surface uPA generation assay, qHTS | Potency, µM (top dose mostly 38.3 µM), usual class: inhibitors | 330,000 tested, 0.31% active; active = well fitted inhibition curve with a large enough effect; inconclusive = small, poorly fitted or top-dose-only effect; inactive = no such curve, though single readings can be large or run the other way; tested in mouse RAW 264.7 cells; also: nearly all actives have a fitted effect of over 55% in size
FLuc modulator = qHTS profiling assay for firefly luciferase inhibitor/activator using purifed enzyme and Km concentrations of substrates (counterscreen for miR-21 project). Luciferin 4-monooxygenase (Photinus pyralis), P08659. purified FLuc, Km substrates, luminescence inhibition. Potency, µM (titrated, usually from 57.5 µM), most hits filed as inhibitors. 360,000 tested, 6.9% active. AID 588342, 2011; also: nearly all actives have a fitted effect of over 55% in size
Target sequence (P08659 whole entry, looked up): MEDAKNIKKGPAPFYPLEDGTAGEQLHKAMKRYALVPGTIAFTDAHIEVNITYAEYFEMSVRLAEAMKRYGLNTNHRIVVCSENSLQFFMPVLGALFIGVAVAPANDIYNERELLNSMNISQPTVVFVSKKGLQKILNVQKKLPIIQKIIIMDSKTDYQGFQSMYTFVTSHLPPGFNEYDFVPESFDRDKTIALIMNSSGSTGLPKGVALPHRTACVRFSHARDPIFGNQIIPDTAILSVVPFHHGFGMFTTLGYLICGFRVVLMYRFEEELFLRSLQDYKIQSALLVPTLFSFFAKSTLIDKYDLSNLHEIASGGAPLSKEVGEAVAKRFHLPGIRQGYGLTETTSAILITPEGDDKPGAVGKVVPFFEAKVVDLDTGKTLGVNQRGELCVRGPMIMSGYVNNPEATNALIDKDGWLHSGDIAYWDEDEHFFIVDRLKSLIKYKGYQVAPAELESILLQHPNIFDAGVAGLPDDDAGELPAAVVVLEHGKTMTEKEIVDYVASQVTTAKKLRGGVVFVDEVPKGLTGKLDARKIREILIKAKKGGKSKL
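Biochemical qHTS of compounds, final roughly 60 µM downward over six points, against 10 nM purified firefly luciferase using Km concentrations of substrates (10 uM D-luciferin, 10 uM ATP) in Tris acetate pH 7.5 buffer; luminescence output.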
ELG1 genotox = qHTS screen for small molecules that induce genotoxicity in human embryonic kidney (HEK293T) cells expressing luciferase-tagged ELG1; HEK293T ELG1-luciferase reporter, luminescence, 16 h; Potency, µM (series often up to 46 µM), hits mostly activators; 330,000 tested, 1.3% active; also: nearly all actives have a fitted effect of over 60% in size
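Screening used a luciferase reporter fused to human ELG1 in HEK293T cells. Luminescence was read on a CCD plate imager after 16 hr exposure and 30 min ONE-Glo incubation.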
A number is an active result; i = inactive; ? = inconclusive; nt = no result given; [ ] = remark or other dose. A selection: hits, their analogues and other compounds. The true share with any hit is near 7.3%. Unless noted, calls follow the shape of the dose curve; as a rule, active = well fitted curve in the direction sought with a large enough effect; inconclusive = small, poorly fitted or top-dose-only effect, or another doubt; inactive = no such curve, though single readings can be large; an effect the other way counts as inactive or inconclusive.

SMILES	NPC1 promoter act	Rab9 prom act	SMN2 splice up	uPA surface inh	FLuc modulator	ELG1 genotox
CC(=O)Nc1cccc(C(=O)NCCc2ccco2)c1	?	?	nt	i	?	23.1µM
O=C(Nc1ccc(C(=O)O)cc1)/C(=C\C=C\c1ccccc1)NC(=O)c1ccccc1Cl	i	i	nt	i	i	i
COC(=O)c1ccc(OCC(=O)c2ccccc2)cc1	3.2µM	3.2µM	13µM	i	7.6µM	?
O=C1c2ccccc2C(=O)N1CCOCCN1C(=O)c2ccccc2C1=O	i	i	i	i	i	i
COc1cccc(C(=O)/C=C/Nc2ccc(S(=O)(=O)Nc3onc(C)c3C)cc2)c1	i	i	i	i	15µM	i
O=C(N/N=C/c1ccc(OCc2ccc(F)cc2)cc1)c1ccccc1	i	i	i	?	i	i
Cn1c(=O)c2cc(C(=O)N3CCN(c4cccc(C(F)(F)F)c4)CC3)sc2c2ccccc21	nt	nt	i	nt	i	nt
Cc1ccc(Cl)cc1N1CCN(C(=O)c2cc(S(=O)(=O)N3CCC(C)CC3)cn2C)CC1	nt	nt	nt	nt	i	nt
COc1ccccc1-n1cnc2sc(C)c(C)c2c1=O	i	i	nt	i	i	i
C/C(=N\O)c1sc(-c2ccccc2)nc1C	3.98µM	3.16µM	15.8µM	i	8.49µM	?
CN(C)/C=C/C(=O)c1ccc(-n2cccc2)cc1	3.5µM	2.8µM	13µM	?	11µM	?
C/C(Cn1nnc([N+](=O)[O-])n1)=N\NC(=O)c1ccccc1O	i	i	nt	i	11µM	i
c1ccc(C2=Nn3c(nnc3-c3cc(-c4ccccc4)n[nH]3)SC2)cc1	i	i	?	i	nt	?
CCN(c1ccc(NC(=O)COC(=O)c2cccs2)cc1)C(C)C	i	i	?	i	8.5µM	i
CC(NC(=O)Cc1ccc(NC(=O)N2CCSc3ncccc32)cc1)c1ccccc1 (configuration not stated)	nt	nt	nt	nt	i	nt
CCn1nc(C)cc1C(=O)N1CCc2c([nH]c3ccccc23)C1c1cc(F)ccc1F (configuration not stated)	?	?	nt	i	21µM	?
O=C(O)c1ccc(N/N=C/c2ccc3c(c2)OCO3)cc1	i	i	nt	i	0.0953µM	?
N#CCCCC#Cc1ccc2c(c1)COc1c3ccccc3nn1-2	0.71µM	0.1µM	nt	10µM	0.19µM	?
Cc1cc(-c2nnc(-c3cc4ccccc4oc3=O)o2)c(C)n1-c1ccccc1	i	i	i	nt	6.75µM	?
Cc1[nH]n(-c2ccccc2)c(=O)c1N=Nc1cccc(Cl)c1	?	i	nt	i	9.5µM	i
CCCCn1cc(S(=O)(=O)c2cc(C)ccc2C)c(=O)c2cc(F)c(N3CCC(C)CC3)cc21	nt	nt	nt	nt	i	nt
O=C(O)CCCCCNC(=O)Nc1ccc2c(c1)OCCO2	i	i	nt	i	9.5µM	i
CC1=NN(c2ccccc2)C(=O)/C1=C\C=C1\N(C)c2ccccc2C1(C)C	i	i	i	i	i	i
COc1cccc(Cn2c(=O)n(-c3cc(C)cc(C)c3)c(=O)c3oc4ccccc4c32)c1	nt	nt	nt	nt	i	nt
COc1ccccc1N1CCN(S(=O)(=O)c2cc(C(=O)Nc3ccc(Oc4ccccc4)cc3)ccc2F)CC1	nt	nt	nt	nt	i	nt
SMILES	NPC1 promoter act	Rab9 prom act	SMN2 splice up	uPA surface inh	FLuc modulator	ELG1 genotox
COc1ccc(N2CCN(C(=O)c3ccc(NC(=O)c4nsc5ccccc45)cc3)CC2)cc1	nt	nt	nt	nt	6.7µM	nt
O=C(/C=C/c1ccc(Br)cc1)c1ccc(NC2=NCCCS2)cc1	i	i	nt	?	?	i
C/C=C(\C)C(=O)OC1[C@@H]2C=C3C4CC(=O)OC(c5ccoc5)[C@]4(C)CCC3[C@@](C)(C2=O)C(C(O)C(=O)OC)C1(C)C (some centres not stated)	nt	nt	i	nt	nt	nt
O=C(N/N=C\c1ccc(Oc2ccccc2)cc1)c1csnn1	3.5µM	2.2µM	16µM	i	2.7µM	?
CC1=C(C(=O)Nc2ccc(C)cc2C)C(c2ccccc2C)n2ncnc2N1 (configuration not stated)	nt	nt	nt	nt	i	nt
O=C(c1cc2c(ccc3ccccc32)o1)N1CCN(c2ncc(C(F)(F)F)cc2Cl)CC1	i	i	i	i	i	i
C/C(NC(=O)c1cccc(F)c1)=C1/C(=O)C[C@@H]2[C@H]1C2(C)C	i	i	i	i	10.7µM	?
Cc1nnc2c(NCCc3ccccc3)nc3ccccc3n12	i	i[1.84 µM]	nt	i	i	i
O=C(CSc1nnc(-c2ccc(C(F)(F)F)cn2)o1)Nc1cccc(Cl)c1	3.2µM	?	nt	i	nt	?
COc1ccc(-c2csc(/N=C/N(C)C)n2)cc1OC	i	i	i	i	?	?
CC(=O)Nc1sc(N/N=C\c2ccc(O)cc2)nc1-c1cccs1	i	i	nt	i	12µM	?
FC(F)(F)Oc1ccccc1-c1nnc(-c2cccc(C(F)(F)F)c2)o1	i	i	nt	i	i	i
O=C(NCC(c1ccc2c(c1)OCO2)N1CCN(c2ccccc2)CC1)C(=O)Nc1ccc(F)cc1 (configuration not stated)	nt	nt	nt	nt	i	nt
Cc1ccccc1Nc1ncnc2c1cnn2-c1ccccc1	?	?	11µM	?	17µM	8.2µM
COc1ccc(CNC(=O)CN(C)c2nn3c(=O)cc(C)nc3s2)cc1	nt	nt	i	nt	i	nt
Cc1ccc(/C=N/NC(=O)Cc2cccs2)o1	i	i	i	i	i	i
O=c1c2ccccc2n(Cc2cccc(Cl)c2)c(=O)n1CCc1ccccc1	nt	nt	i	nt	i	nt
O=C(CSc1n[nH]c(-c2ccccc2O)n1)N1CCOCC1	i	i	i	i	19µM	i
CS(=O)(=O)N1CCC(C(=O)Nc2ccccc2Br)CC1	i	i	nt	i	i	i
COc1ccccc1C(=O)N1CCCCC1CCN1CCOCC1 (configuration not stated)	nt	nt	i	nt	i	nt
O=C(c1ccc(CS(=O)(=O)Cc2ccccc2)cc1)N1CCCCC1	i	i	nt	i	i	i
CCCCC/C=C\C\C=C/C=C/C=C/[C@@H](SC[C@H](N)C(=O)O)[C@@H](O)CCCC(=O)O	nt	nt	i	nt	nt	nt
COc1ccc(/C=C/c2nnc(NC(=O)CSc3ccc(Cl)cc3)s2)cc1	?	?	10µM	i	i	?
CCOc1ccc(-c2nc(SCC(=O)NC3CCCC3)c(-c3ccccc3)[nH]2)cc1OC	nt	nt	i	nt	24µM	nt
O=C(Nc1ccc(C(=O)N2CCN(c3ccccc3F)CC2)cc1)c1nsc2ccccc12	nt	nt	nt	nt	5.4µM	nt
SMILES	NPC1 promoter act	Rab9 prom act	SMN2 splice up	uPA surface inh	FLuc modulator	ELG1 genotox
Cn1cnnc1SCC(=O)Nc1ccc2nc(SCc3ccccc3Cl)sc2c1	i	i	i	i	17µM	i
O=C(Nc1ccc(N2CCCC2)c(Cl)c1)c1ccc2c(c1)OCCO2	nt	nt	nt	i	nt	nt
CN(C(=O)c1ccno1)c1nnc(-c2ccccn2)s1	i	i	i	i	15µM	i
Cc1ccn2c(=O)nc(SCC(=O)c3ccccc3)nc2c1	?	?	nt	i	15.1µM	?
Cc1ccc(S(=O)(=O)Nc2cccc(-c3ccc(N4CCCCCC4)nn3)c2)cc1	?	?	nt	i	5.4µM	?
Cc1cc(=O)n2c(C(=O)Nc3ccc(C)c(Cl)c3)c(C(=O)Nc3ccccc3)sc2n1	nt	nt	i	nt	i	nt
